# Test results published in the supplement of paper PMC4466140.
# B1: unnamed (peptide)
# chain: QGYPRQPQRPQRYHP
# B2: unnamed (peptide)
# chain: SHRLWLYAAPKRPKT
# B3: unnamed (peptide)
# chain: PSRRAPLQLPQLVNK
# Tests used:
# Test in all cases: SPOT peptide array binding signal intensity (averaged, normalized) (arbitrary units (background-subtracted, floor 0; scale differs between SH3 domains)); higher = stronger binding of the SH3 domain to the peptide
# [1] = molecular target: SpBzz1-D2
# Procedure, shortened: (§1)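 Four yeast species supplied the SH3 domains, which were expressed as GST fusions in E. coli BL21(DE3) and purified on glutathione Sepharose. Incubation with cellulose membranes carrying synthetic 15-mer peptides, cysteines exchanged for serines, ran overnight at 4°C at 10 μg/ml in TBS-based blocking buffer. Binding signal is reported as normalized, background-subtracted spot intensity averaged over replicates, in arbitrary units not shared between domains.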
# [2] = molecular target: SpCyk3
# Procedure, shortened: as §1
# [3] = molecular target: SpHof1
# Procedure, shortened: as §1
# [4] = molecular target: SpHof1-2
# Procedure, shortened: as §1
# [5] = molecular target: SpHof1-3
# Procedure, shortened: as §1
# [6] = molecular target: SpHse1
# Procedure, shortened: as §1
# [7] = molecular target: SpLsb1
# Procedure, shortened: as §1
# [8] = molecular target: SpLsb4
# Procedure, shortened: as §1
# [9] = molecular target: SpMyo1
# Procedure, shortened: as §1
# [10] = molecular target: SpNbp2
# Procedure, shortened: as §1
# [11] = molecular target: SpPex13
# Procedure, shortened: as §1
# [12] = molecular target: SpRvs167
# Procedure, shortened: as §1
# [13] = molecular target: SpSla1-D1-D2
# Procedure, shortened: as §1
# [14] = molecular target: SpSla1-D3
# Procedure, shortened: as §1
# [15] = molecular target: AgAbp1
# Procedure, shortened: as §1
# [16] = molecular target: AgBbc1
# Procedure, shortened: as §1
# [17] = molecular target: AgBem1-D1
# Procedure, shortened: as §1
# [18] = molecular target: AgBzz1-D1
# Procedure, shortened: as §1
# [19] = molecular target: AgBzz1-D2
# Procedure, shortened: as §1
# [20] = molecular target: AgCyk3
# Procedure, shortened: as §1
# [21] = molecular target: AgFus1
# Procedure, shortened: as §1
# [22] = molecular target: AgHof1
# Procedure, shortened: as §1
# [23] = molecular target: AgHse1
# Procedure, shortened: as §1
# [24] = molecular target: AgLsb1
# Procedure, shortened: as §1
# [25] = molecular target: AgLsb4
# Procedure, shortened: as §1
# [26] = molecular target: AgMyo5
# Procedure, shortened: as §1
# [27] = molecular target: AgNbp2
# Procedure, shortened: as §1
# [28] = molecular target: AgRvs167
# Procedure, shortened: as §1
# [29] = molecular target: AgSho1
# Procedure, shortened: as §1
# [30] = molecular target: AgSla1-D1-D2
# Procedure, shortened: as §1
# [31] = molecular target: AgSla1-D3
# Procedure, shortened: as §1
# [32] = molecular target: CaAbp1-D1
# Procedure, shortened: as §1
# [33] = molecular target: CaAbp1-D2
# Procedure, shortened: as §1
# [34] = molecular target: CaBbc1
# Procedure, shortened: as §1
# [35] = molecular target: CaBem1-D1
# Procedure, shortened: as §1
# [36] = molecular target: CaBzz1-D1
# Procedure, shortened: as §1
# [37] = molecular target: CaBzz1-D2
# Procedure, shortened: as §1
# [38] = molecular target: CaCyk3
# Procedure, shortened: as §1
# [39] = molecular target: CaFus1
# Procedure, shortened: as §1
# [40] = molecular target: CaHof1
# Procedure, shortened: as §1
# [41] = molecular target: CaHse1
# Procedure, shortened: as §1
# [42] = molecular target: CaLsb1
# Procedure, shortened: as §1
# [43] = molecular target: CaLsb4
# Procedure, shortened: as §1
# [44] = molecular target: CaMyo5
# Procedure, shortened: as §1
# [45] = molecular target: CaNbp2
# Procedure, shortened: as §1
# [46] = molecular target: CaRvs167
# Procedure, shortened: as §1
# [47] = molecular target: CaRvs167-3
# Procedure, shortened: as §1
# [48] = molecular target: CaSho1
# Procedure, shortened: as §1
# [49] = molecular target: CaSla1-D1-D2
# Procedure, shortened: as §1
# [50] = molecular target: CaSla1-D3
# Procedure, shortened: as §1
# [51] = molecular target: ScAbp1
# Procedure, shortened: as §1
# [52] = molecular target: ScBbc1
# Procedure, shortened: as §1
# [53] = molecular target: ScBem1-D1
# Procedure, shortened: as §1
# [54] = molecular target: ScBzz1-D1
# Procedure, shortened: as §1
# [55] = molecular target: ScBzz1-D2
# Procedure, shortened: as §1
# [56] = molecular target: ScCyk3
# Procedure, shortened: as §1
# [57] = molecular target: ScFus1
# Procedure, shortened: as §1
# [58] = molecular target: ScHof1
# Procedure, shortened: as §1
# [59] = molecular target: ScHse1
# Procedure, shortened: as §1
# [60] = molecular target: ScLsb1
# Procedure, shortened: as §1
# [61] = molecular target: ScLsb2
# Procedure, shortened: as §1
# [62] = molecular target: ScLsb3
# Procedure, shortened: as §1
# [63] = molecular target: ScLsb4
# Procedure, shortened: as §1
# [64] = molecular target: ScMyo3
# Procedure, shortened: as §1
# [65] = molecular target: ScMyo5
# Procedure, shortened: as §1
# [66] = molecular target: ScNbp2
# Procedure, shortened: as §1
# [67] = molecular target: ScPex13
# Procedure, shortened: as §1
# [68] = molecular target: ScRvs167
# Procedure, shortened: as §1
# [69] = molecular target: ScSho1
# Procedure, shortened: as §1
# [70] = molecular target: ScSla1-D1-D2
# Procedure, shortened: as §1
# [71] = molecular target: ScSla1-D3
# Procedure, shortened: as §1
# [72] = molecular target: SpAbp1-D1
# Procedure, shortened: as §1
# [73] = molecular target: SpBbc1
# Procedure, shortened: as §1
# [74] = molecular target: SpBzz1-D1
# Procedure, shortened: as §1
binder,measurement,setting,value
B1,SPOT peptide array binding signal intensity,[1],0.5
same,SPOT peptide array binding signal intensity,[2],≤ 0
same,SPOT peptide array binding signal intensity,[3],5
same,SPOT peptide array binding signal intensity,[4],≤ 0
same,SPOT peptide array binding signal intensity,[5],0.5
same,SPOT peptide array binding signal intensity,[6],2
same,SPOT peptide array binding signal intensity,[7],4
same,SPOT peptide array binding signal intensity,[8],1230
same,SPOT peptide array binding signal intensity,[9],≤ 0
same,SPOT peptide array binding signal intensity,[10],≤ 0
same,SPOT peptide array binding signal intensity,[11],1
same,SPOT peptide array binding signal intensity,[12],3
same,SPOT peptide array binding signal intensity,[13],≤ 0
same,SPOT peptide array binding signal intensity,[14],≤ 0
B2,SPOT peptide array binding signal intensity,[15],15.5
same,SPOT peptide array binding signal intensity,[16],42
same,SPOT peptide array binding signal intensity,[17],110
same,SPOT peptide array binding signal intensity,[18],46
same,SPOT peptide array binding signal intensity,[19],42
same,SPOT peptide array binding signal intensity,[20],0.5
same,SPOT peptide array binding signal intensity,[21],296
same,SPOT peptide array binding signal intensity,[22],26
same,SPOT peptide array binding signal intensity,[23],5
same,SPOT peptide array binding signal intensity,[24],0.5
same,SPOT peptide array binding signal intensity,[25],28.5
same,SPOT peptide array binding signal intensity,[26],5.5
same,SPOT peptide array binding signal intensity,[27],29.5
same,SPOT peptide array binding signal intensity,[28],2
same,SPOT peptide array binding signal intensity,[29],23.5
same,SPOT peptide array binding signal intensity,[30],44
same,SPOT peptide array binding signal intensity,[31],11
same,SPOT peptide array binding signal intensity,[32],63
same,SPOT peptide array binding signal intensity,[33],37.5
same,SPOT peptide array binding signal intensity,[34],100
same,SPOT peptide array binding signal intensity,[35],52
same,SPOT peptide array binding signal intensity,[36],73
same,SPOT peptide array binding signal intensity,[37],38.5
same,SPOT peptide array binding signal intensity,[38],7
same,SPOT peptide array binding signal intensity,[39],266
same,SPOT peptide array binding signal intensity,[40],0.5
same,SPOT peptide array binding signal intensity,[41],26.2
same,SPOT peptide array binding signal intensity,[42],1.5
same,SPOT peptide array binding signal intensity,[43],48
same,SPOT peptide array binding signal intensity,[44],18
same,SPOT peptide array binding signal intensity,[45],133
same,SPOT peptide array binding signal intensity,[46],14
same,SPOT peptide array binding signal intensity,[47],24.5
same,SPOT peptide array binding signal intensity,[48],149
same,SPOT peptide array binding signal intensity,[49],10.5
same,SPOT peptide array binding signal intensity,[50],17.8
same,SPOT peptide array binding signal intensity,[51],41
same,SPOT peptide array binding signal intensity,[52],7.75
same,SPOT peptide array binding signal intensity,[53],19
same,SPOT peptide array binding signal intensity,[54],42
same,SPOT peptide array binding signal intensity,[55],71
same,SPOT peptide array binding signal intensity,[56],20
same,SPOT peptide array binding signal intensity,[57],260
same,SPOT peptide array binding signal intensity,[58],3.25
same,SPOT peptide array binding signal intensity,[59],404
same,SPOT peptide array binding signal intensity,[60],0.5
same,SPOT peptide array binding signal intensity,[61],3
same,SPOT peptide array binding signal intensity,[62],64
same,SPOT peptide array binding signal intensity,[63],≤ 0
same,SPOT peptide array binding signal intensity,[64],10
same,SPOT peptide array binding signal intensity,[65],18.5
same,SPOT peptide array binding signal intensity,[66],30
same,SPOT peptide array binding signal intensity,[67],8.75
same,SPOT peptide array binding signal intensity,[68],18.3
same,SPOT peptide array binding signal intensity,[69],309
same,SPOT peptide array binding signal intensity,[70],32
same,SPOT peptide array binding signal intensity,[71],5
same,SPOT peptide array binding signal intensity,[72],45
same,SPOT peptide array binding signal intensity,[73],5
same,SPOT peptide array binding signal intensity,[74],171
same,SPOT peptide array binding signal intensity,[1],0.5
same,SPOT peptide array binding signal intensity,[2],3
same,SPOT peptide array binding signal intensity,[3],84
same,SPOT peptide array binding signal intensity,[4],24.5
same,SPOT peptide array binding signal intensity,[5],216
same,SPOT peptide array binding signal intensity,[6],157
same,SPOT peptide array binding signal intensity,[7],35.5
same,SPOT peptide array binding signal intensity,[8],38.5
same,SPOT peptide array binding signal intensity,[9],7.5
same,SPOT peptide array binding signal intensity,[10],30
same,SPOT peptide array binding signal intensity,[11],23
same,SPOT peptide array binding signal intensity,[12],7.33
same,SPOT peptide array binding signal intensity,[13],3
same,SPOT peptide array binding signal intensity,[14],15
B3,SPOT peptide array binding signal intensity,[15],15
same,SPOT peptide array binding signal intensity,[16],8.5
same,SPOT peptide array binding signal intensity,[17],26
same,SPOT peptide array binding signal intensity,[18],13
same,SPOT peptide array binding signal intensity,[19],35
same,SPOT peptide array binding signal intensity,[20],≤ 0
same,SPOT peptide array binding signal intensity,[21],≤ 0
same,SPOT peptide array binding signal intensity,[22],36.5
same,SPOT peptide array binding signal intensity,[23],≤ 0
same,SPOT peptide array binding signal intensity,[24],214
same,SPOT peptide array binding signal intensity,[25],≤ 0
same,SPOT peptide array binding signal intensity,[26],≤ 0
same,SPOT peptide array binding signal intensity,[27],3
same,SPOT peptide array binding signal intensity,[28],≤ 0
same,SPOT peptide array binding signal intensity,[29],≤ 0
same,SPOT peptide array binding signal intensity,[30],6
same,SPOT peptide array binding signal intensity,[31],1.5
same,SPOT peptide array binding signal intensity,[32],89.5
same,SPOT peptide array binding signal intensity,[33],52
same,SPOT peptide array binding signal intensity,[34],279
same,SPOT peptide array binding signal intensity,[35],11.5
same,SPOT peptide array binding signal intensity,[36],130
same,SPOT peptide array binding signal intensity,[37],41.8
same,SPOT peptide array binding signal intensity,[38],3
same,SPOT peptide array binding signal intensity,[39],23.5
same,SPOT peptide array binding signal intensity,[40],≤ 0
same,SPOT peptide array binding signal intensity,[41],≤ 0
same,SPOT peptide array binding signal intensity,[42],≤ 0
same,SPOT peptide array binding signal intensity,[43],17
same,SPOT peptide array binding signal intensity,[44],≤ 0
